Data on 108 compounds can be found in ChEMBL document CHEMBL4513216, “Probing the Open Global Health Chemical Diversity Library for Multistage-Active Starting Points for Next-Generation Antimalarials” (ACS Infect Dis, 2020).

The campaign covered roughly 69,000 compounds. About 8,600 (12%) showed an effect of 50% or more. This excerpt belongs to a sample that is enriched for strong results.

For the experiment, the system named is Plasmodium berghei. Nature of the experiment: Screen against P. berghei liver stage (PbLuc), transformed with Luciferase, at 10uM. Type of experiment: functional, HepG2. The note with it: tested at 10 uM.
As to `O=C(C1CC1)N1C[C@H]2CCCN(S(=O)(=O)c3cccc(F)c3)[C@H]2C1`, the INHIBITION came out at 26.97%.
The same measure for `CC(C)=CCN1CCOC(Cn2cccn2)C1` (stereo not drawn): 19.5%; for `Cc1ccc(-c2ncc(C(=O)NS(C)(=O)=O)s2)c(C)c1`: -2.53%.
In the case of `CC(=O)N1[C@H](Cn2cncn2)C[C@@H]2CN(Cc3cccnc3)CC[C@@H]21`, the INHIBITION is reported as 35.4%.
The result for `O=C(O)CCc1cccc(C2CCCN2Cc2ccc(F)c(F)c2)n1` (stereo not drawn) reads 58%; that for `O=C(c1ccc2c(c1)CCCC2)N1CCn2ncnc2C1`, -0.275%.
The result for `CNC(=O)CN1CCC(NC2CSCCc3ccccc32)CC1` (stereo not drawn) reads -18.9%; that for `Cc1ccc(C)c(C(=O)N2CCC3(CCC(=O)N(CC(N)=O)C3)CC2)c1`, 15.2%.
As for `c1ncn(CC2CCCN(CC3CCCCC3)C2)n1` (stereo not drawn), the INHIBITION is recorded as -1.75%.
The result for `CN(Cc1cnccn1)S(=O)(=O)c1ccc(C(F)(F)F)nc1` reads 75.5%.
The same measure for `Cc1ccc(-c2nc(C3CCN(C(=O)c4ccn(C)n4)CC3)no2)cn1`: -26.7%.
Regarding `CNC(=O)c1cccc(C2CNCCN2C(=O)c2cccc(F)c2)c1` (stereo not drawn), the INHIBITION was 44.8%.
For `Cc1ccc(OCCSCCn2nc3ccccn3c2=O)cc1`, the INHIBITION came to 22%.
For the compound `CCC1=N[C@@]2(CC[C@@H]3CN(Cc4ccc(C)cc4)C[C@@H]32)C(=O)N1C`, the INHIBITION was 34.9%.
Turning to `CN(Cc1ccc([S+](C)[O-])cc1)c1ccc(Br)cn1` (stereo not drawn), the INHIBITION was 43.7%.
The result for `Cc1c(CN2CCc3[nH]cnc3C2C(=O)O)[nH]c2ccc(F)cc12` (stereo not drawn) reads 1.56%; that for `CC(c1nc(C2CC2)no1)N(C)Cc1ccc(Cl)cc1` (stereo not drawn), 43.1%; that for `Cc1cc(C)n(CC2CN(CC(=O)Nc3ccncc3)CCO2)n1` (stereo not drawn), 44.3%.
The same measure for `O=C1CCC2(CCCN(c3ncc(F)cn3)CC2)N1Cc1ccccc1` (stereo not drawn): -2.17%; for `Clc1ccccc1CN1CCCC(c2nnc(-c3cnccn3)o2)C1` (stereo not drawn): 2.71%; for `O=C(CN1CCc2ccccc2C1)NCc1cc2n(n1)CCCNC2`: -16.8%.
The same measure for `CCn1cc(CN2CCCC3(CCC(=O)N(CCC(C)C)C3)C2)cn1` (stereo not drawn): 65.2%.
As for `CN(C)C1CCN(C(=O)c2cc3c(s2)CCN3C(=O)C2CC2)CC1`, the INHIBITION came to 49.1%.
The result for `Cc1cn2nc(N3CCN(Cc4c(C)noc4C)CC3)sc2n1` reads 58.5%; that for `COc1ccc(C(=O)NS(=O)(=O)c2cccc(C#N)c2)cc1`, 15.5%.
The result for `CCn1c(CC2CCN(C(=O)c3cc(CC(C)C)on3)CC2)n[nH]c1=O` reads 51.7%.
The same measure for `O=C(c1nnn(-c2ccc(Cl)cc2)n1)N(CCO)Cc1ccccc1`: -23.5%; for `Cc1cc(C2CCCN(CC(=O)N3CCc4ccccc43)C2)n[nH]1` (stereo not drawn): 15.2%; for `CCc1noc(C(C)N(C)CC(=O)Nc2c(C)cccc2C)n1` (stereo not drawn): -8.69%.
As for `CN1CCC(N(Cc2ccco2)S(=O)(=O)c2ccc(Cl)cc2)CC1`, the INHIBITION is given as 27.9%.
The same measure for `CC(C)Cn1cncc1CNC(=O)c1cccc(CC2CCNCC2)c1`: 42.3%.
The same measure for `Cc1cnc2n(c1=O)CC(C(=O)Nc1ccon1)CS2` (stereo not drawn): 61.5%; for `CCOCC(O)CN1CCN(C(=O)c2cccc(CC#N)c2)CC1` (stereo not drawn): 9.54%.
The same measure for `O=C(Nc1ccccc1)[C@H]1C[C@H]2CN(S(=O)(=O)C3CC3)C[C@@H]1O2`: 30.3%; for `O=C(c1cc2c(s1)CCCC2)N1CCc2nc(C3CCCN3)ncc2C1` (stereo not drawn): 49.6%; for `Fc1cccc(N2CCCC3(C2)CN(c2cnccn2)CCO3)c1` (stereo not drawn): 23.3%.
As for `Cc1cc(C)c(CNC(=O)N2CCOC(c3ccccc3)C2)c(=O)[nH]1` (stereo not drawn), the INHIBITION worked out at 31.9%.
Turning to `Fc1cc(Oc2ccc(C(F)(F)F)cn2)cc(F)c1CN1CCCC1`, the INHIBITION turned out to be 78.9%.
The result for `Cc1cc(C)cc(CCC(=O)N(C)CCc2cn[nH]c2)c1` reads -10.2%; that for `O=C(NCCN1CCOCC1)C(OC1CCCC1)c1ccccc1` (stereo not drawn), 69.5%; that for `COCCCn1ccc(NC(=O)NCc2cccc(N(C)C)c2)n1`, 21.5%.
The same measure for `c1ccc(CN2CCC(Cc3noc(C4CC4)n3)CC2)cc1`: 28.8%; for `CCN1C[C@H]2CCN(C(C)=O)CC[C@H]2S1(=O)=O`: -26.8%.
The same measure for `CCc1cnc(CN2CCC(N(C)Cc3noc(C)n3)C2)o1` (stereo not drawn): 13.6%.
As for `O=C(Nc1cccc(C(F)(F)F)c1)N1CCN(CCn2ccnc2)CC1`, the INHIBITION was determined as 60.2%.
The same measure for `FC(F)(F)Cn1ccnc1CNCC1CCCN1c1cccnn1` (stereo not drawn): -2.53%; for `CN(C[C@@H]1CCC[C@@H]2CN(c3ncccn3)C[C@@H]21)C1CC1`: 38.3%.
`Cc1nc(CN2C(=O)CC[C@@H]3[C@H]2CCN3C(=O)c2ccccn2)cs1`: the INHIBITION is 48.6%.
As to `CS(=O)(=O)Cc1ccc(C(=O)NC2CCc3nccn3C2)o1` (stereo not drawn), the INHIBITION is -16.38%.
The result for `O=S(=O)(c1cn[nH]c1)N1CCCC(O)(CN2CCOCC2)CC1` (stereo not drawn) reads 13.125%; that for `CCOCC(=O)N1CCC(C2CCN(Cc3ccc(Cl)cc3)C2)CC1` (stereo not drawn), 26.9%; that for `Cc1cccc(-c2nc(N)nc3c2CN(C(=O)c2ccncn2)C3C)c1` (stereo not drawn), 19.9%.
The result for `Cc1nn(C)c(N(C)C)c1CNCC(O)COc1cccc(F)c1` (stereo not drawn) reads 83.2%; that for `O=C(Cn1cc(I)cn1)N1CCNC1=O`, -28%.
As to `FC(F)(F)CCc1ccnc(N2CCN(Cc3ccccn3)CC2)n1`, the INHIBITION came out at 25.5%.
`CC(C)(C)OC(=O)N1CCC(C(=O)NCc2cc3ccccc3[nH]2)C1` (stereo not drawn): the INHIBITION is -8.4%.
On to `CC(=O)N1CC(C(=O)NC(C)c2cnn(C)c2C)C1` (stereo not drawn), for which the INHIBITION was found to be 8.57%.
Take `CCOCC1CN(C(=O)c2cscn2)Cc2cn(C)nc21` (stereo not drawn): the INHIBITION is given as 17.1%.
With `CCOCC1CN(C(=O)c2cc(C)oc2C)Cc2c1cnn2C` (stereo not drawn), the INHIBITION is listed as 36.2%.
The result for `COc1ccccc1CN1CCCC(Cc2nccnc2N)C1` (stereo not drawn) reads 21.1%.
The result for `O=C(NCC1CCC2(CCNCC2)CO1)c1cnccn1` (stereo not drawn) reads 73.3%; that for `Cc1nnc(NCc2ccccc2F)c(C#N)c1C`, 1.35%; that for `Cc1cnn(C2CCCN(C(=O)c3cccc4c3OCO4)C2)c1` (stereo not drawn), 56.6%.
The same measure for `COCC(=O)N1CCN(C)C(=O)C(Cc2ccccc2-c2cccs2)C1` (stereo not drawn): -20.6%; for `CNC(=O)CN1CCC(OCC2CCCO2)CC1` (stereo not drawn): 32.9%.
For the compound `COCC(=O)N1CCC2(COCc3cnc(N4CCOCC4)nc32)C1` (stereo not drawn), the INHIBITION is given as 84.7%.
The same measure for `Cc1ncc(-c2ccnc(NC3CC3)n2)c(-c2cccnc2)n1`: 2.6%.
The result for `CCOCC1CN(C(=O)c2ccncc2)Cc2nn(C)cc21` (stereo not drawn) reads -46.9%; that for `COc1ccc2[nH]cc(C(=O)CNc3nccs3)c2c1`, 12.8%.
With `O=C(NCc1ccco1)[C@H]1CC[C@@H]2[C@@H](CCN2c2ncc(F)cn2)O1`, the INHIBITION was 38.1%.
The same measure for `Cc1ccc(CN2Cc3c(C(=O)N4CCCC4)nn(C)c3C2)s1`: -30.6%; for `CCC(C(=O)NCc1nc(C)cc(C(F)(F)F)n1)n1cccn1` (stereo not drawn): 8.08%.
The result for `Cc1cncc(C(=O)N2C[C@@H](C(=O)O)[C@H](C(C)C)C2)c1` reads 72.2%; that for `CCN1CCC(CC(=O)NCCc2nc(N)cc(O)n2)CC1`, 0.348%; that for `Cn1ncc(NCc2cccc(COC(C)(C)C)c2)c(Cl)c1=O`, 80.6%.
The same measure for `CN(Cc1cnn(C)c1)C(=O)c1ccc(Cl)c(N2CCNC2=O)c1`: 18.4%; for `CC(C)CNC(=O)NC(=O)C(C)Nc1cccc(CN2CCOC2=O)c1` (stereo not drawn): -34.2%; for `Cc1cnn(CC2CCCN2CC(=O)NC2CCOCC2)c1` (stereo not drawn): 15.3%.
As for `Fc1ccccc1CN1CCCC(NC2CCOCC2)C1` (stereo not drawn), the INHIBITION is 49.4%.
The same measure for `Cc1cccc(C2(C(=O)NC(C)Cn3ccnc3)CC2)c1` (stereo not drawn): 35.9%; for `Cc1ccc(-c2noc(C3CCN3C(=O)c3cc[nH]n3)n2)s1` (stereo not drawn): 85%.
The same measure for `O=C(c1ccco1)N1CCC2(CCC(=O)N2Cc2ccccc2)CC1`: 33.4%.
The result for `Cc1c(F)cccc1S(=O)(=O)NCC(C)(C)CC(C)O` (stereo not drawn) reads -11.9%.
In the case of `CCn1c(N)nc2cc(C(=O)NCCNc3ncccc3C)cnc21`, the INHIBITION came to -87.1%.
Take `Cn1cnc(S(=O)(=O)N2CCCc3cccc(F)c32)c1Cl`: the INHIBITION is 39.7%.
As to `Cc1cccnc1NC(=O)C1CSc2ncc(C)c(=O)n2C1` (stereo not drawn), the INHIBITION came out at -4.99%.
The same measure for `CCc1noc(C2CCCCN2C(=O)c2cc(C)n(C)n2)n1` (stereo not drawn): 52.4%.
For `O=C(COc1ccccc1Cl)N1CCCC(n2ccnc2)C1` (stereo not drawn), the INHIBITION was determined as 19.5%.
The same measure for `CCNC(=O)N(C)Cc1ccc(SC)c(OC)c1`: 55.1%; for `c1ccc(CN2CCCn3nnc(COc4ccccn4)c3C2)nc1`: 24.9%; for `CCc1nnc(Nc2cc(C)nc(C3CCN(c4ncccn4)C3)n2)s1` (stereo not drawn): -11.4%.
The same measure for `Cc1cc(C(=O)NCC(C)N2CCc3ccccc32)no1` (stereo not drawn): 21.8%; for `O=S(=O)(NCC1COCc2c(-c3ccncc3)nnn2C1)C1CC1` (stereo not drawn): 18.3%.
Turning to `CC(C)COC(C)C(=O)NCc1ccc(F)cc1` (stereo not drawn), the INHIBITION was -27.8%.
With `C=C(C)COc1cccc(CNC(COC)c2ccnn2C)c1` (stereo not drawn), the INHIBITION stood at 37.6%.
The result for `c1cnn(CC2CCCCN2Cc2noc(C3CC3)n2)c1` (stereo not drawn) reads -42.65%; that for `Cc1nc(-c2ccsc2)ccc1C(=O)NCCCN1CCOCC1`, 25.315%.
The result for `COc1ccc(OCc2cc(C(=O)N3CCC(O)CC3)n[nH]2)c(Cl)c1` reads -3.75%.
The same measure for `c1ncn(Cc2cn3c(n2)CN(CC2CCCC2)CC3)n1`: -16.9%; for `CN(C)C(=O)CN1CCC2(CCCN(Cc3ccoc3)C2)C1=O` (stereo not drawn): 53.9%; for `CC(C)Nc1nc2c(c(NC3CC3)n1)CN(C(=O)Cc1ccsc1)CC2`: 83.7%.
For `Cn1ncc(C(=O)O)c1C(=O)Nc1nc2ccc(Br)cc2s1`, the INHIBITION was 6.27%.
For the compound `OCC1(CC2CCCCO2)CCN(c2cnc3ccccc3n2)CC1` (stereo not drawn), the INHIBITION amounted to 83.9%.
With `NC(=O)CNC1(c2ccc(Br)cc2)CCOCC1`, the INHIBITION was determined as 19.4%.
The result for `COc1ccc(OCC(O)CN2CCN(c3nccs3)CC2)cc1` (stereo not drawn) reads 8.9%; that for `Cc1nc2c(c(C)c1CC(=O)NCc1ccc(F)cc1)c(=O)[nH]n2C`, -12.1%; that for `Cc1cnn(CCNCc2nc(CNC(=O)c3ccccc3)no2)c1`, 7.08%.
The same measure for `CSc1[nH]nc(NC(=O)c2ccncc2)c1C#N`: 48.8%.
